Test systems include SR leukemia; RPMI-8226 leukemia; OVCAR-8 ovarian; OVCAR-5 ovarian; OVCAR-4 ovarian; SK-OV-3 ovarian; IGROV1 ovarian; OVCAR-3 ovarian; HS 578T breast; NCI/ADR-RES ovarian; T-47D breast; MDA-MB-435 melanoma; SW-620 colon; MCF7 breast; HCT-116 colon; HCC-2998 colon; KM12 colon.
Common to all, as to test: NCI-60 one-dose screen, 48 h (100 = growth as untreated, 0 = no growth, -100 = all killed)
Common to all, as to conditions: 10 µM unless noted

The panel holds about 83,000 compounds, 20% with a hit somewhere; the sample as a whole holds those more often.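 Activity criterion: percent growth below 10, measured after cells in 96-well plates were exposed to a single compound concentration for 48 hours.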 Unmarked numbers belong to inactive results. Calls of active or inactive are those of the source.

Regarding `COc1cc(OC)c2c(=O)cc(-c3ccccc3)oc2c1`, the growth with SR leukemia is 31.3%; in the test with RPMI-8226 leukemia, 77.6%; in the test on OVCAR-8 ovarian it was 103%; in the test with OVCAR-5 ovarian it was 93.7%; in the test on OVCAR-4 ovarian it was 105%; in the test with SK-OV-3 ovarian, 105%. In addition, the growth is 7.82% (active) in the test with IGROV1 ovarian; 104% in the test with OVCAR-3 ovarian; 113% in the test with HS 578T breast; 109% in the test on NCI/ADR-RES ovarian; 91.2% in the test with T-47D breast; 95.8% in the test on MDA-MB-435 melanoma. In addition, the growth in the test on SW-620 colon was 89.7%; in the test with MCF7 breast, 102%; in the test with HCT-116 colon, 88.9%; with HCC-2998 colon, 97%; in the test on KM12 colon it was 106%.

On to `CCCCCCCCCC[N+](C)(C)N`, for which the growth in the test with SR leukemia was 72.7%; in the test with RPMI-8226 leukemia, 78.1%; with OVCAR-8 ovarian, 88.1%; with OVCAR-5 ovarian it was 101%; in the test with OVCAR-4 ovarian, 99.1%; in the test on SK-OV-3 ovarian, 99.4%. The growth in the test on IGROV1 ovarian is 83.8%; in the test with OVCAR-3 ovarian, 100%; with HS 578T breast, 91.9%; in the test with NCI/ADR-RES ovarian, 112%; in the test with T-47D breast it was 96.7%; in the test on MDA-MB-435 melanoma, 91.9%. The growth in the test on SW-620 colon was 102%; in the test with MCF7 breast it was 98%; in the test on HCT-116 colon, 95.5%; in the test on HCC-2998 colon, 98.5%; in the test on KM12 colon, 99.8%.

`CC(=O)Nc1nc(C)c(C(=O)NNC(=O)Nc2ccccc2)s1`: the growth in the test with SR leukemia was 95.9%; in the test with RPMI-8226 leukemia it was 91.7%; with OVCAR-8 ovarian it was 113%; in the test on OVCAR-5 ovarian, 108%; with OVCAR-4 ovarian, 109%; with SK-OV-3 ovarian it was 105%. Besides, the growth with IGROV1 ovarian is 141%; with OVCAR-3 ovarian, 100%; with HS 578T breast, 102%; in the test with NCI/ADR-RES ovarian it was 98.6%; in the test on T-47D breast, 91.1%; in the test with MDA-MB-435 melanoma, 128%. Moreover, the growth in the test on SW-620 colon is 100%; in the test on MCF7 breast it was 100%; in the test with HCT-116 colon it was 102%; in the test on HCC-2998 colon, 104%; with KM12 colon it was 98.6%.

Consider `CC(=O)N1CCN(CCNC(=O)n2cc(-c3ccncc3)c(-c3cc(O)cc(Cl)c3)n2)CC1`, for which the growth with SR leukemia is 16.7%; in the test on RPMI-8226 leukemia it was 44.9%; in the test with OVCAR-8 ovarian it was 66%; in the test with OVCAR-5 ovarian, 110%; in the test on OVCAR-4 ovarian, 116%; in the test with SK-OV-3 ovarian it was 101%. For the same compound, the growth was 76.2% in the test on IGROV1 ovarian; 102% with OVCAR-3 ovarian; 91.9% in the test on HS 578T breast; 101% with NCI/ADR-RES ovarian; 100% in the test on T-47D breast; 49.3% in the test on MDA-MB-435 melanoma. Further, the growth with SW-620 colon was 76.8%; with MCF7 breast, 93.4%; in the test with HCT-116 colon, 43.6%; in the test on HCC-2998 colon, 122%; with KM12 colon it was 91.3%.

Consider `CC(=O)Nc1nc(C)c(C(=O)NNS(=O)(=O)c2ccccc2)s1`, for which the growth is 155% with SR leukemia; 135% in the test on RPMI-8226 leukemia; 101% in the test on OVCAR-8 ovarian; 106% in the test with OVCAR-5 ovarian; 112% with OVCAR-4 ovarian; 109% in the test on SK-OV-3 ovarian. In addition, the growth in the test on IGROV1 ovarian was 9.33% (active); with OVCAR-3 ovarian, 136%; in the test with HS 578T breast, 112%; with NCI/ADR-RES ovarian, 118%; in the test on T-47D breast it was 114%; with MDA-MB-435 melanoma, 125%. Further, the growth with SW-620 colon is 106%; in the test on MCF7 breast, 110%; in the test on HCT-116 colon, 52.1%; in the test on HCC-2998 colon, 105%; with KM12 colon it was 125%.

Consider `COc1cc(-c2nn(-c3ccc(NC(=O)c4ccc(Cl)c(C(F)(F)F)c4)cc3)cc2-c2ccncc2)ccc1Cl`, for which the growth was 2.82% (active) in the test on SR leukemia; -23% (active) in the test on RPMI-8226 leukemia; 49.2% with OVCAR-8 ovarian; 55.7% in the test with OVCAR-5 ovarian; 46.4% with OVCAR-4 ovarian; 60.5% in the test on SK-OV-3 ovarian. Further, the growth in the test on IGROV1 ovarian was 46.7%; with OVCAR-3 ovarian, 28.7%; in the test on HS 578T breast, -49.7% (active); in the test on NCI/ADR-RES ovarian it was 30.7%; in the test on T-47D breast, 26.7%; with MDA-MB-435 melanoma it was 24.3%. The growth in the test with SW-620 colon is 6.21% (active); in the test on MCF7 breast it was 21%; with HCT-116 colon it was 9.19% (active); in the test with HCC-2998 colon, 31.8%.

In the case of `Cc1nc(NC(=O)NC2CCCCC2)sc1C(=O)NN`, the growth with SR leukemia is 131%; with RPMI-8226 leukemia, 112%; in the test on OVCAR-8 ovarian it was 102%; in the test with OVCAR-5 ovarian, 102%; in the test on OVCAR-4 ovarian, 109%; with SK-OV-3 ovarian, 116%. For the same compound, the growth in the test with IGROV1 ovarian is 72.2%; in the test on OVCAR-3 ovarian, 99.5%; in the test on HS 578T breast, 105%; in the test with NCI/ADR-RES ovarian, 118%; in the test with T-47D breast it was 112%; with MDA-MB-435 melanoma, 115%. Besides, the growth in the test on SW-620 colon is 106%; with MCF7 breast, 105%; in the test on HCT-116 colon, 83.8%; in the test on HCC-2998 colon, 162%; in the test on KM12 colon it was 102%.

As to `Cc1nc(N)sc1C(=O)NCCO`, the growth with SR leukemia was 161%; with RPMI-8226 leukemia, 115%; in the test with OVCAR-8 ovarian it was 102%; with OVCAR-5 ovarian, 107%; with OVCAR-4 ovarian, 113%; in the test with SK-OV-3 ovarian, 113%. For the same compound, the growth in the test with IGROV1 ovarian is 118%; in the test on OVCAR-3 ovarian it was 102%; in the test on HS 578T breast, 109%; in the test on NCI/ADR-RES ovarian it was 122%; in the test with T-47D breast, 106%; in the test with MDA-MB-435 melanoma, 128%. The growth with SW-620 colon was 109%; with MCF7 breast, 98.2%; with HCT-116 colon, 99.6%; with HCC-2998 colon, 168%; in the test on KM12 colon it was 102%.

As to `COC(=O)[C@@H]1[C@H](O)[C@H](C)[C@H](O)[C@H](C)/C=C\C=C(C)C(=O)Nc2c(C)c(OC(C)=O)c3c(c2O)C(=O)C(C)=C2OCOC(=C23)C(C)=C[C@@](C)(O)[C@H](O)[C@@H](C)[C@H]1OC(C)=O`, the growth was 121% in the test on SR leukemia; 97.8% in the test with RPMI-8226 leukemia; 104% with OVCAR-8 ovarian; 108% in the test on OVCAR-5 ovarian; 96.4% in the test on OVCAR-4 ovarian; 109% in the test on SK-OV-3 ovarian. In addition, the growth with IGROV1 ovarian was 3.5% (active); in the test with OVCAR-3 ovarian, 137%; in the test with HS 578T breast, 127%; in the test on NCI/ADR-RES ovarian, 114%; with T-47D breast it was 118%; with MDA-MB-435 melanoma, 122%. The growth with SW-620 colon is 117%; with MCF7 breast, 104%; in the test on HCT-116 colon, 55.8%; with HCC-2998 colon, 118%; in the test on KM12 colon, 119%.

The values are drawn from PubChem BioAssay (NCI).
